Here are results for 20 compounds from PubChem BioAssay (NCATS).

A number with no mark means an inactive call. Inconclusive results are not listed. Activity calls are given as the source filed them. Calls follow the shape of the dose curve; as a rule, active = well fitted curve in the direction sought with a large enough effect; inconclusive = small, poorly fitted or top-dose-only effect, or another doubt; inactive = no such curve, though single readings can be large; an effect the other way counts as inactive or inconclusive.

Test [1] addresses Glutathione peroxidase 1 (Homo sapiens) (UniProt P07203). Briefly: Primary qHTS Assay for Inhibitors of Recombinant Selenoprotein Glutathione Peroxidase 1 (GPX1) (AID 1845191). Also: nearly all actives have a fitted effect of over 65% in size. As to activity, negative = inhibition: % is scaled to controls: 0 for no effect and ±100 for the full control effect. The gist of the method: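 GR-coupled assay: compounds preincubated 30 min at room temperature with GPX1, then reaction started with CHP; final 10 nM GPX1, 1 mM GSH, 0.5 mM CHP, 0.5 mM NADPH, 100 nM GR, 0.01% BSA, pH 7.5 Tris buffer. NADPH fluorescence (340/450 nm) read at 0 and 15 min.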
Background: In qHTS, concentration-response curves come from the screen itself.

In test [2] the target is Phospholipid hydroperoxide glutathione peroxidase GPX4 (Homo sapiens) (UniProt P36969). In words: Primary qHTS Assay for Inhibitors of Recombinant Selenoprotein Glutathione Peroxidase 4 (GPX4) (AID 1845192). Also: nearly all actives have a fitted effect of over 65% in size. As to activity change, negative = inhibition: series mostly up to about 50 µM; % is scaled to controls: 0 for no effect and ±100 for the full control effect. An outline of the steps:
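GR-coupled assay: recombinant GPX4 preincubated 30 min with compound at room temperature; final 200 nM GPX4, 1 mM GSH, 0.5 mM cumene hydroperoxide, 0.5 mM NADPH, 100 nM GR, 0.01% BSA, pH 7.5 Tris. NADPH fluorescence (340/450 nm) read at 0 and 15 min.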

For test [3], the target named is Luciferin 4-monooxygenase (Photinus pyralis) (UniProt P08659). Briefly: Primary firefly luciferase (FLuc) qHTS assay for identification of artifact compounds. (AID 1845220). Also: nearly all actives have a fitted effect of over 60% in size.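 As to activity change, negative = inhibition: series mostly up to about 54 µM; plate controls were DMSO vehicle for no effect and no enzyme for full effect.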 The gist of the method: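 D-luciferin and ATP (10 uM each, final) in Tris acetate buffer pH 7.6 were incubated with compounds for 15 min at room temperature. The reaction was started with 10 nM Photinus pyralis luciferase and luminescence read after 5 min. Percent inhibition was fitted to a 4-parameter Hill equation.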

A short description of test [4]: Primary fluorescence-based thiol-reactive (MSTI) qHTS assay for identification of artifact compounds. (AID 1845221). Also: nearly all actives have a fitted effect of over 65% in size. Also: potency is read from the fitted curve at half-maximal effect.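 As to activity change, negative = thiol reactive: series mostly up to about 54 µM; thiol-reactive compounds lower the probe fluorescence signal.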 An outline of the steps:
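Compounds were incubated 1 h at room temperature in the dark with the MSTI probe (4 uM) in PBS pH 7.4, 2% DMSO. Signals were normalized between Acetyl-MSTI and MSTI.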

Test [5] concerns Nanoluciferase (engineered Oplophorus gracilirostris luciferase). In words: Primary Nanoluciferase (NLuc) qHTS assay for identification of artifact compounds. (AID 1845222).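 Also: series mostly up to about 54 µM; 0% = DMSO and -100% = no enzyme.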 An outline of the steps:
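Diluted conditioned medium from NLuc-expressing S16 cells treated with compounds for 15 min at room temperature, then Nano-Glo substrate added; luminescence read after 5 min. Percent inhibition versus no-enzyme and DMSO controls fitted to 4-parameter Hill equation.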

A short description of test [6]: Primary redox qHTS assay for identification of artifact compounds. (AID 1845223).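 Also: 0% = DMSO and 100% = reference compound.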 The gist of the method:
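Amplex Red (25 uM) and HRP (250 mU/mL) in HBSS, with compounds for 15 min, then 250 uM DTT for 30 min, room temperature, dark. Fluorescence 525/598 nm read; normalized to DMSO and 10 uM DA3003; Hill fit.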

Chain of Phospholipid hydroperoxide glutathione peroxidase GPX4 (Homo sapiens) (P36969 whole entry, looked up): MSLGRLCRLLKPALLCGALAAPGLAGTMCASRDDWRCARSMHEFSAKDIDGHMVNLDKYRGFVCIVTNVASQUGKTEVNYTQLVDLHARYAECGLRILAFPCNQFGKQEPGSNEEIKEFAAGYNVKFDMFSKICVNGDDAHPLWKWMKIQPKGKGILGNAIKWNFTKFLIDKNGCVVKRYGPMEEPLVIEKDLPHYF
Chain of Glutathione peroxidase 1 (Homo sapiens) (P07203 whole entry, looked up): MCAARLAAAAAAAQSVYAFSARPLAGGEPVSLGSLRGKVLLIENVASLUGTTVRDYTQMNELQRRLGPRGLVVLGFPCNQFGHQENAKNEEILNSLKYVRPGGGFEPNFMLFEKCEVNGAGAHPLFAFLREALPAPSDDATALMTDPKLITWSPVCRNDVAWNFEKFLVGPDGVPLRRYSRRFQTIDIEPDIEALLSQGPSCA

With `C[C@@H]1O[C@@H](O[C@H]2[C@@H]3C=CO[C@@H](O[C@@H]4O[C@H](CO)[C@@H](O)[C@H](O)[C@H]4O)[C@@H]3[C@@]3(CO)O[C@@H]23)[C@H](OC(=O)/C=C/c2ccc(O)cc2)[C@H](O)[C@H]1O`, the Potency entry in test [1], in test [2], in test [3], in test [5] and in test [6] was “inactive” each time. Further, in test [4], the Potency was 3.54 µM (active).

Take `CCCCC(=O)N1c2ccccc2NC2=C(C(=O)CCC2)C1c1ccccc1Cl` (stereo not given): the Potency entry in test [1], in test [2], in test [3], in test [4], in test [5] and in test [6] was “inactive” in each case.

As to `CC(C)[C@](O)(c1ccc2cc(OC(F)F)c(OC(F)F)cc2c1)c1cn[nH]n1`, the Potency entry in test [1], in test [2], in test [3], in test [4], in test [5] and in test [6] was “inactive” throughout.

Take `C/C=C/C=C/C=C/C(=O)O[C@@H]1C=C(CO)[C@](O)(CO)[C@@]2(C)CCCC(C)(C)[C@H]12`: the Potency entry in test [1], in test [2], in test [3], in test [4], in test [5] and in test [6] was “inactive” each time.

For `C=C(C)[C@@H]1CC[C@]2(C(=O)O)CC[C@]3(C)C(CCC4[C@]5(C)C(CC[C@]43C)C(C)(C)[C@@H](O)[C@@H]5C(=O)O)C12` (stereo not given in full), the Potency entry in test [1], in test [2], in test [3], in test [4], in test [5] and in test [6] was “inactive” throughout.

With `C=C1CCC2C(C)(C(=O)O)CCCC2(C)C1CC/C(C)=C\CO` (stereo not given), the Potency entry in test [1], in test [2], in test [3], in test [4], in test [5] and in test [6] was “inactive” throughout.

On to `CN1CCN(c2nc(-c3ccc(C(=O)NC4(C(=O)NCC#N)CCCCC4)cc3)cs2)CC1`, for which the Potency result in test [1], in test [2], in test [3], in test [4], in test [5] and in test [6] was “inactive” each time.

As to `CC1CCC2(C(=O)OC3OC(CO)C(O)C(O)C3O)CCC3(C)C(=CCC4C5(C)CCC(O)C(C)(CO)C5CCC43C)C2C1(C)O` (stereo not given), the Potency result in test [1], in test [2], in test [3], in test [4], in test [5] and in test [6] was “inactive” each time.

For the compound `COC(=O)C1=C[C@@H](O)[C@@H](O)[C@H](O[C@@H]2O[C@H](CO)[C@@H](O)[C@H](O)[C@H]2OC(=O)/C=C/c2ccccc2)C1`, the Potency entry in test [1], in test [2], in test [3], in test [4], in test [5] and in test [6] was “inactive” throughout.

Regarding `O=C(O)CCc1cc2ccoc2cc1O[C@@H]1O[C@H](CO)[C@@H](O)[C@H](O)[C@H]1O`, the Potency entry in test [1], in test [2], in test [3], in test [4], in test [5] and in test [6] was “inactive” throughout.

As to `CC(C)NC(=O)c1ccc(C#Cc2ccncc2)cn1`, the Potency entry in test [1], in test [2], in test [3], in test [4], in test [5] and in test [6] was “inactive” each time.

On to `CC(=O)/C=C/C1C(C)CC(O[C@@H]2O[C@H](CO)[C@@H](O)[C@H](O)[C@H]2O)CC1(C)C` (stereo not given in full), for which the Potency result in test [1], in test [2], in test [3], in test [5] and in test [6] was “inactive” throughout. In addition, in test [4], the Potency was 14.7 µM (active).

With `CC(O)C/C=C/C=C/C(=O)OC1C=C2COC(=O)C2(O)C2(C)CCCC(C)(C)C12` (stereo not given), the Potency result in test [1], in test [2], in test [3], in test [4], in test [5] and in test [6] was “inactive” throughout.

For `Cc1ccc2nc(NC(=O)CSc3nc4c(c(=O)n3-c3ccc(F)cc3)SCC4)sc2c1`, the Potency entry in test [1], in test [2], in test [3], in test [4], in test [5] and in test [6] was “inactive” throughout.

Consider `O=C(O)[C@H]1Cc2ccccc2CN1`, for which the values for the outcome in test [1] and in test [3] were “inactive [at 4.49 µM]” and “inactive [at 6.45 µM]”, respectively. Also, the activity change, negative = inhibition in test [2] was 3.24% [at 4.52 µM]. Besides, in test [4], the activity change, negative = thiol reactive was -3.73% [at 6.41 µM]. Further, the activity, negative = inhibition in test [5] was 0% [at 6.45 µM]. Further, the redox activity (% of DA3003) in test [6] is -3.86% [at 6.41 µM].

Take `C=C(C)[C@@H]1CC[C@]2(C)CC[C@]3(C)C(CCC4[C@@]5(C)CC[C@H](O)C(C)(C)C5CC[C@]43C)C12` (stereo not given in full): the Potency result in test [1], in test [2], in test [3], in test [4], in test [5] and in test [6] was “inactive” throughout.

Take `CC1OC(OC2C(OC3C(O[C@H]4CC[C@@]5(C)C(CC[C@]6(C)C5CC=C5C7CC(C)(C)CC(O)[C@]7(C)CC[C@]56C)C4(C)C)OC(C(=O)O)C(O)C3O)OCC(O)C2O)C(O)C(O)C1O` (stereo not given in full): the Potency result in test [1] and in test [2] was “inactive” throughout. Further, the activity change, negative = inhibition in test [3] was 4.47% [at 11.6 µM]. The activity change, negative = thiol reactive in test [4] was 167% [at 11.5 µM]. Also, the activity, negative = inhibition in test [5] is 4.85% [at 11.6 µM]. Also, the redox activity (% of DA3003) in test [6] is 9.66% [at 11.5 µM].

Consider `CC(=O)/C=C/C1(O)C(C)CC(O[C@@H]2O[C@H](CO)[C@@H](O)[C@H](O)[C@H]2O)CC1(C)C` (stereo not given in full), for which the Potency entry in test [1], in test [2], in test [3], in test [5] and in test [6] was “inactive” in each case. In addition, the Potency in test [4] was 9.22 µM (active).

Take `CC(=O)[C@@H]1C[C@H](C(C)(C)O[C@@H]2O[C@H](CO)[C@@H](O)[C@H](O)[C@H]2O)CC[C@@]2(CO)OC(=O)C[C@@H]12`: the Potency entry in test [1], in test [2], in test [3], in test [4], in test [5] and in test [6] was “inactive” in each case.

Take `O=C(NC/C=C/CN1CCN(c2cccc(Cl)c2Cl)CC1)c1ccc(-c2ccccn2)cc1`: the Potency entry in test [1], in test [2], in test [3], in test [4], in test [5] and in test [6] was “inactive” each time.
